Activation data for 26 compounds are collected here from PubChem BioAssay AID2796 (The Scripps Research Institute Molecular Screening Center, 2010).

Hit rate of the full screen: of about 320,000 compounds, about 8,000 (2.5%) were called active. Shown is part of a subset that was picked to be rich in actives. A number with no mark means an inactive call. Cut-off read from the data, not from the text of the source: active = activation above about 47%; inactive = the rest.

For the assay, the target named is Aryl hydrocarbon receptor (Homo sapiens) (UniProt P35869). The assay can be described thus: AHR activators, primary screen, cell-based, luminescence, luciferase reporter, human (AID 2796).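 Note: 0% = vehicle wells and 100% = reference agonist.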 The conditions noted are these: AHR-responsive luciferase reporter cells, at 5 µM, hits give high values. Background: A reporter such as luciferase makes a cellular process visible.
Aryl hydrocarbon receptor (Homo sapiens), sequence (P35869 whole entry, looked up): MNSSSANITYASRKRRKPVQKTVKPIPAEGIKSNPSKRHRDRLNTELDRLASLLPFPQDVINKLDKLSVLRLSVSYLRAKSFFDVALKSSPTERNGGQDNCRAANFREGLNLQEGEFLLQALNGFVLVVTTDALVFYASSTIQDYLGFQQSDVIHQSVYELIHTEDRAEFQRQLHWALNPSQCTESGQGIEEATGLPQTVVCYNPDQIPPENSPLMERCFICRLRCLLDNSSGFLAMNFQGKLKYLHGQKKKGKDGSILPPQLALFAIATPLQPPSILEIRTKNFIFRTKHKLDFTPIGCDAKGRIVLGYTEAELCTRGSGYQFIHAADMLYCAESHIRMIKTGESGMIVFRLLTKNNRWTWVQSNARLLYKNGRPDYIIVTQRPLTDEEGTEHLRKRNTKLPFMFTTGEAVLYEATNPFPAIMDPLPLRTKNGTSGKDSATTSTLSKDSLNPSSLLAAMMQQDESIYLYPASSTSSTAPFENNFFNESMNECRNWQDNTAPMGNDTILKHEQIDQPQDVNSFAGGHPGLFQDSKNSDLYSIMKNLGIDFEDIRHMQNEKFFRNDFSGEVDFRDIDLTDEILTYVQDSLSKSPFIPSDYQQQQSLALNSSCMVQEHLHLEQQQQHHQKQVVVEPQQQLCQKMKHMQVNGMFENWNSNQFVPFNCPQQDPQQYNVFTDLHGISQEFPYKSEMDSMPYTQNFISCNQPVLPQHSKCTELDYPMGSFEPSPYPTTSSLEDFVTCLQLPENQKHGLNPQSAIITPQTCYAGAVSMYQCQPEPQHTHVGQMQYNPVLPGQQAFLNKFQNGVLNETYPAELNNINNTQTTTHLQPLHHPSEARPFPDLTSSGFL
`CC(C)c1ccccc1OCC(O)CN(CC(O)COc1cccc2ccccc12)C(C)C` (stereo unspecified): the activation is 5.3%.

Consider `O=C(Nc1ccc2c(c1)CCC2)c1ccc(Br)s1`, for which the activation was 12%.

Turning to `CCCCNC(=O)C1CCCN(S(=O)(=O)c2ccc(S(=O)(=O)NCC(C)C)cc2)C1` (stereo unspecified), the activation is -3.28%.

On to `CC(C)CNC(=O)C(=O)NCc1ccccc1`, for which the activation is -0.83%.

For the compound `COc1ccccc1NC(=O)C(C)OC(=O)c1ccc(-n2cnnn2)cc1` (stereo unspecified), the activation is -0.41%.

Turning to `COc1ccc(Nc2ncnc3sc(C)cc23)cc1`, the activation is 37%.

For `CC1Cc2ccccc2N1CC(=O)Nc1ccc(S(N)(=O)=O)cc1` (stereo unspecified), the activation is 3.1%.

On to `O=C(NNC(=S)Nc1ccc(Br)cc1Cl)c1ccco1`, for which the activation is 2.47%.

`O=c1[nH]c2cccnc2n1-c1ccc([N+](=O)[O-])cc1`: the activation was 60.9% (active).

Regarding `Cc1ccc2occ(/C=N/NC(=O)c3ccccc3C)c(=O)c2c1`, the activation was 6.34%.

On to `Cc1cc(=O)oc2c3c(cc(OCC(=O)NCc4ccccn4)c12)OC(C)(C)CC3`, for which the activation was 4.58%.

For the compound `O=C(COC(=O)c1cccc(Cl)c1)NC1CCCCCCC1`, the activation was 0.68%.

With `O=C(Nc1ccc(Cl)cn1)c1ccc2c(c1)OCCO2`, the activation is -5.76%.

Regarding `CNc1nc(Nc2ccc(C)c(Cl)c2)nc(N)c1[N+](=O)[O-]`, the activation was 38.2%.

For the compound `COc1ccc(N(CC(=O)N/N=C/c2cccs2)S(=O)(=O)c2ccc(OC)c(OC)c2)cc1`, the activation is 1.41%.

With `O=C(NCCCn1ccnc1)Nc1ccc(Cl)cc1Cl`, the activation is 69.2% (active).

Turning to `CC(C)C(=O)Nc1c(C(=O)c2ccc(F)cc2)oc2ccccc12`, the activation was 132% (active).

Turning to `CC(C)NC(=O)CSc1ccccc1C(=O)NCc1ccc2c(c1)OCO2`, the activation was 1.44%.

For the compound `COCC1CCCN(Cc2nc(-c3ccc4c(c3)OCO4)no2)C1` (stereo unspecified), the activation was 52.6% (active).

For `O=C(NNS(=O)(=O)c1ccc(F)cc1)C1CCCCC1`, the activation was -0.99%.

On to `COc1ccc(NS(=O)(=O)c2cc(NC(=O)c3ccc(S(=O)(=O)N(C)C)cc3)ccc2N2CCOCC2)cc1`, for which the activation is 0.52%.

Turning to `Nc1[nH][nH]c(=O)c1N=Nc1ccc2c(c1)OCO2`, the activation is 96.5% (active).

On to `O=C(NCCCNc1ccc([N+](=O)[O-])cc1Cl)c1ccccc1F`, for which the activation was -0.83%.

Turning to `NC(=O)c1oc2ccccc2c1NC(=O)Cc1ccccc1`, the activation is 0.99%.

In the case of `CN(C)C(=O)COC(=O)c1cccc(S(=O)(=O)N2CC3(C)CC2CC(C)(C)C3)c1` (stereo unspecified), the activation is -0.48%.

As for `O=C(/C=C/c1ccc(Cl)cc1)NCCCn1ccnc1`, the activation was 7.43%.
